# Measurements taken from PubChem BioAssay (NCI).
# Compounds without any hit were thinned out: in the full panel of roughly 83,000, 20% have a hit.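 Note: values are percent growth. 100 is the growth of untreated cells, values between 100 and 0 indicate rising inhibition; between -100 and 0 indicates cell death.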 Activity calls are given as the source filed them. How the source made its calls: active means growth percent below 10; inactive means the rest.
# Test system: OVCAR-3 ovarian
# Experiment: NCI-60 one-dose screen, 48 h (100 = growth as untreated, 0 = no growth, -100 = all killed)
# Conditions: 10 µM unless noted
row,SMILES,growth
1,COc1ccc(O)c(-c2cc(-c3ccccc3)c(C#N)c(=O)[nH]2)c1,95.9% (inactive)
2,CN(C)c1ccc(/C=C2\C=C(c3ccccc3)N(CCc3ccccc3)C2=O)cc1,62.3% (inactive)
3,O=c1oc2ccc(Cl)cc2cc1-c1cs/c(=N/N=C\c2ccc(Cl)cc2)n1/N=C/c1ccc(Cl)cc1,106% (inactive)
4,O=C1c2ccccc2C2(c3ccc(O)cc3)c3ccccc3Oc3cccc1c32 (stereo not drawn),11.2% (inactive)
5,c1ccc([P+](CCCc2n(Cc3ccc4ccccc4c3)c3ccccc3[n+]2Cc2ccc3ccccc3c2)(c2ccccc2)c2ccccc2)cc1,75.8% (inactive)
6,C/C(Cc1ccc(Cl)cc1)=C(/c1ccc(Cl)cc1)c1ccc(OCCN(C)C)cc1,57.2% (inactive)
7,COc1cc2c(cc1OC)-c1ccc3cc4c(cc3c1N(CCCN1CCCCC1)C2)OCO4,60.8% (inactive)
8,COc1ccc(C(=O)/C=C/c2cc3c(c(OC)c2)OCC(=O)N3)cc1,2.27% (active)
9,Cn1nnnc1-c1ccc(N)cc1,101% (inactive)
10,CCCCNCC(=O)Nc1ccc(C(=O)OCC)cc1,113% (inactive)
11,CCCCCOC(=O)c1ccc(NC(=O)CNCC(C)C)cc1,101% (inactive)
12,Cc1nc(Nc2cccc(NC(=O)Nc3ccc(Cl)cc3)c2)c2ccccc2n1,90.7% (inactive)
13,C=C(Cl)COC(=O)C(C)(C)O,109% (inactive)
14,CCNCCNc1cc(-c2ccc(Cl)cc2)c(C#N)c2nc3ccccc3n12,-78.2% (active)
15,O=C1NCC(=O)N(Cc2ccco2)[C@H]1Cc1ccccc1,110% (inactive)
16,Cc1ccc(NC(=O)C(Cl)Cl)cc1,112% (inactive)
17,CCOc1cccnc1/C=N/NC(N)=S,22.2% (inactive)
18,O=C(c1ccccc1)c1ccc(Cl)c([N+](=O)[O-])c1,75.7% (inactive)
19,CCN(CC)CC(=O)Nc1cccc(C(=O)OC(C)C)c1,103% (inactive)
20,CCOC(=O)C(O)C(O)(c1ccccc1)c1ccccc1 (stereo not drawn),108% (inactive)

row,SMILES,growth
1,C[C@@H]1C(=O)N(C[C@@H](Cc2ccccc2)NC(=O)OCc2ccccc2)[C@]1(Cc1ccccc1)C(=O)OCc1ccccc1,43.3% (inactive)
2,CC1(C)N=C(N)N=C(N)N1c1cccc(CN)c1,94.9% (inactive)
3,CC(c1ccc(-n2cccn2)cc1)c1cnc(N2CCc3ccc(C(N)=O)cc3C2)s1 (stereo not drawn),71.5% (inactive)
4,COc1ccc(OC)c(Nc2nc3nonc3nc2Nc2cccc(Br)c2)c1,10.1% (inactive)
5,N#Cc1c(N)nc2c(nnn2-c2cccc(Br)c2)c1N,106% (inactive)
6,[2H]c1nc(Nc2ncc(F)c(-c3cc(F)c4nc(C)n(C(C)C)c4c3)n2)c([2H])c([2H])c1CN1CCN(C([2H])([2H])C([2H])([2H])[2H])CC1,71% (inactive)
7,Cc1c(C(=O)O)nnn1-c1nccs1,106% (inactive)
8,CCNCCNc1cc(-c2ccc(C(=O)OC)cc2)c(C#N)c2nc3ccccc3n12,-57% (active)
9,CO[C@H]1/C=C/O[C@@]2(C)Oc3c(C)c(O)c4c(c3C2=O)C(=O)C(/C=N/N(c2ccccc2)c2ccccc2)=C(NC(=O)/C(C)=C\C=C\[C@H](C)[C@H](O)[C@@H](C)[C@@H](O)[C@@H](C)[C@H](OC(C)=O)[C@@H]1C)C4=O,-83% (active)
10,O[C@H]1CO[C@H]2[C@@H]1OC[C@@H]2Oc1ccc(Nc2nc(Nc3ccc(F)c(Cl)c3)ncc2F)cc1Cl,103% (inactive)
11,CCNCCNc1cc(-c2cccc(C(F)(F)F)c2)c(C#N)c2nc3ccccc3n12,-86.7% (active)
12,CN(C)CCN1C(=O)c2cccc3c(-c4ccc(-c5nc6c7ccccc7c7ccccc7c6[nH]5)cc4)ccc(c23)C1=O,117% (inactive)
13,CCOC(=O)c1c(C)nc2c(c1N)/C(=C/c1ccc(OC)cc1)C(=O)N2Cc1ccc(F)cc1,-91.4% (active)
14,CSc1ccc(Cl)c(C(=O)Nc2sccc2C(N)=O)c1,100% (inactive)
15,CN1C[C@@H](c2ccc(Cl)cc2)[C@]2(NC(=S)N(c3ccc(F)c(Cl)c3)C2=O)[C@@]12C(=O)NC1C=CC(Cl)=C[C@H]12 (stereo partly drawn),48.5% (inactive)
16,O=C(Nc1ccccc1)c1sc(-c2cccc(C(F)(F)F)c2)cc1O,53.1% (inactive)
17,NS(=O)(=O)c1cn(-c2ncnc3nc[nH]c23)ccc1=O,103% (inactive)
18,Nc1c(C(=O)c2ccccc2)nnc2ncnn12,105% (inactive)
19,CCCCCCCSc1ccc(C(=O)O)cc1,118% (inactive)

# Test system: HS 578T breast
# Experiment: as above
# Conditions: 10 µM unless noted
row,SMILES,growth
1,COc1ccc(O)c(-c2cc(-c3ccccc3)c(C#N)c(=O)[nH]2)c1,89.6% (inactive)
2,CN(C)c1ccc(/C=C2\C=C(c3ccccc3)N(CCc3ccccc3)C2=O)cc1,19.1% (inactive)
3,O=c1oc2ccc(Cl)cc2cc1-c1cs/c(=N/N=C\c2ccc(Cl)cc2)n1/N=C/c1ccc(Cl)cc1,101% (inactive)
4,O=C1c2ccccc2C2(c3ccc(O)cc3)c3ccccc3Oc3cccc1c32 (stereo not drawn),25.8% (inactive)
5,c1ccc([P+](CCCc2n(Cc3ccc4ccccc4c3)c3ccccc3[n+]2Cc2ccc3ccccc3c2)(c2ccccc2)c2ccccc2)cc1,68.6% (inactive)
6,C/C(Cc1ccc(Cl)cc1)=C(/c1ccc(Cl)cc1)c1ccc(OCCN(C)C)cc1,61% (inactive)
7,COc1cc2c(cc1OC)-c1ccc3cc4c(cc3c1N(CCCN1CCCCC1)C2)OCO4,56.1% (inactive)
8,COc1ccc(C(=O)/C=C/c2cc3c(c(OC)c2)OCC(=O)N3)cc1,42.3% (inactive)
9,Cn1nnnc1-c1ccc(N)cc1,96.8% (inactive)
10,CCCCNCC(=O)Nc1ccc(C(=O)OCC)cc1,108% (inactive)
11,CCCCCOC(=O)c1ccc(NC(=O)CNCC(C)C)cc1,96.9% (inactive)
12,Cc1nc(Nc2cccc(NC(=O)Nc3ccc(Cl)cc3)c2)c2ccccc2n1,104% (inactive)
13,C=C(Cl)COC(=O)C(C)(C)O,110% (inactive)
14,CCNCCNc1cc(-c2ccc(Cl)cc2)c(C#N)c2nc3ccccc3n12,-36% (active)
15,O=C1NCC(=O)N(Cc2ccco2)[C@H]1Cc1ccccc1,89% (inactive)
16,Cc1ccc(NC(=O)C(Cl)Cl)cc1,102% (inactive)
17,CCOc1cccnc1/C=N/NC(N)=S,60.4% (inactive)
18,O=C(c1ccccc1)c1ccc(Cl)c([N+](=O)[O-])c1,87.7% (inactive)
19,CCN(CC)CC(=O)Nc1cccc(C(=O)OC(C)C)c1,120% (inactive)
20,CCOC(=O)C(O)C(O)(c1ccccc1)c1ccccc1 (stereo not drawn),108% (inactive)

row,SMILES,growth
1,C[C@@H]1C(=O)N(C[C@@H](Cc2ccccc2)NC(=O)OCc2ccccc2)[C@]1(Cc1ccccc1)C(=O)OCc1ccccc1,55.2% (inactive)
2,CC1(C)N=C(N)N=C(N)N1c1cccc(CN)c1,95.6% (inactive)
3,CC(c1ccc(-n2cccn2)cc1)c1cnc(N2CCc3ccc(C(N)=O)cc3C2)s1 (stereo not drawn),100% (inactive)
4,COc1ccc(OC)c(Nc2nc3nonc3nc2Nc2cccc(Br)c2)c1,7.84% (active)
5,N#Cc1c(N)nc2c(nnn2-c2cccc(Br)c2)c1N,68.8% (inactive)
6,[2H]c1nc(Nc2ncc(F)c(-c3cc(F)c4nc(C)n(C(C)C)c4c3)n2)c([2H])c([2H])c1CN1CCN(C([2H])([2H])C([2H])([2H])[2H])CC1,35.7% (inactive)
7,Cc1c(C(=O)O)nnn1-c1nccs1,86.9% (inactive)
8,CCNCCNc1cc(-c2ccc(C(=O)OC)cc2)c(C#N)c2nc3ccccc3n12,59.3% (inactive)
9,CO[C@H]1/C=C/O[C@@]2(C)Oc3c(C)c(O)c4c(c3C2=O)C(=O)C(/C=N/N(c2ccccc2)c2ccccc2)=C(NC(=O)/C(C)=C\C=C\[C@H](C)[C@H](O)[C@@H](C)[C@@H](O)[C@@H](C)[C@H](OC(C)=O)[C@@H]1C)C4=O,-0.488% (active)
10,O[C@H]1CO[C@H]2[C@@H]1OC[C@@H]2Oc1ccc(Nc2nc(Nc3ccc(F)c(Cl)c3)ncc2F)cc1Cl,98.7% (inactive)
11,CCNCCNc1cc(-c2cccc(C(F)(F)F)c2)c(C#N)c2nc3ccccc3n12,-48.3% (active)
12,CN(C)CCN1C(=O)c2cccc3c(-c4ccc(-c5nc6c7ccccc7c7ccccc7c6[nH]5)cc4)ccc(c23)C1=O,117% (inactive)
13,CCOC(=O)c1c(C)nc2c(c1N)/C(=C/c1ccc(OC)cc1)C(=O)N2Cc1ccc(F)cc1,54.7% (inactive)
14,CSc1ccc(Cl)c(C(=O)Nc2sccc2C(N)=O)c1,99.4% (inactive)
15,CN1C[C@@H](c2ccc(Cl)cc2)[C@]2(NC(=S)N(c3ccc(F)c(Cl)c3)C2=O)[C@@]12C(=O)NC1C=CC(Cl)=C[C@H]12 (stereo partly drawn),77.6% (inactive)
16,O=C(Nc1ccccc1)c1sc(-c2cccc(C(F)(F)F)c2)cc1O,63.8% (inactive)
17,NS(=O)(=O)c1cn(-c2ncnc3nc[nH]c23)ccc1=O,102% (inactive)
18,Nc1c(C(=O)c2ccccc2)nnc2ncnn12,106% (inactive)
19,CCCCCCCSc1ccc(C(=O)O)cc1,128% (inactive)
